Measured values as given in PubChem BioAssay AID1159580 (chemical genetic matrix, 2015).
Among all 5,500 compounds or so, about 2,000 (36%) were called active. About 18% were inconclusive and are not listed. Rule as the data show it: active = normalized growth mostly below about 0.91 (no sharp cut-off); inconclusive = no clear call, values can overlap the other calls; inactive = mostly above about 0.92. Some of the results follow.

Assay: chemical genetic growth profiling, strain panel (AID 1159580);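 also: tested at 20 µM; growth read once vehicle control cultures reached saturation at 30 °C; 1 = growth at the plate median or of vehicle wells; lower values mean less growth of the strain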
Conditions: S. cerevisiae deletion strains, growth OD
[1] = locus YAR019C, strain CDC15, active compounds read low
[2] = locus YBL105C, strain PKC1, active compounds read low
[3] = locus YBR135W, strain CKS1, active compounds read low
[4] = locus YBR136W, strain MEC1, active compounds read low
[5] = locus YBR160W, strain CDC28, active compounds read low
[6] = locus YDL017W, strain CDC7, active compounds read low
[7] = locus YDL028C, strain MPS1, active compounds read low
[8] = locus YDL101C, strain DUN1, active compounds read low
[9] = locus YDL108W, strain KIN28, active compounds read low
[10] = locus YDL132W, strain cdc53, active compounds read low
[11] = locus YDL214C, strain PRR2, active compounds read low
[12] = locus YDR052C, strain DBF4, active compounds read low
[13] = locus YDR054C, strain cdc34, active compounds read low
[14] = locus YDR226W, strain ADK1, active compounds read low
[15] = locus YDR477W, strain SNF1, active compounds read low
[16] = locus YER123W, strain YCK3, active compounds read low
[17] = locus YER133W, strain GLC7, active compounds read low
[18] = locus YFL009W, strain cdc4, active compounds read low
[19] = locus YFL029C, strain CAK1, active compounds read low
[20] = locus YFR003C, strain YPI1, active compounds read low
[21] = locus YFR019W, strain FAB1, active compounds read low
[22] = locus YFR028C, strain CDC14, active compounds read low
[23] = locus YGR040W, strain KSS1, active compounds read low
[24] = locus YGR052W, strain FMP48, active compounds read low
[25] = locus YGR092W, strain DBF2, active compounds read low
[26] = locus YHR030C, strain SLT2, active compounds read low
[27] = locus YHR079C, strain IRE1, active compounds read low
[28] = locus YHR082C, strain KSP1, active compounds read low
[29] = locus YHR205W, strain SCH9, active compounds read low
[30] = locus YIL147C, strain SLN1, active compounds read low
[31] = locus YJL095W, strain BCK1, active compounds read low
[32] = locus YJL128C, strain PBS2, active compounds read low
[33] = locus YJL157C, strain FAR1, active compounds read low
[34] = locus YJR016C, strain ILV3, active compounds read low
[35] = locus YJR066W, strain TOR1 (second series), active compounds read low
[36] = locus YJR066W, strain TOR1, active compounds read low
[37] = locus YKL048C, strain ELM1, active compounds read low
[38] = locus YKL067W, strain YNK1, active compounds read low
[39] = locus YKL101W, strain HSL1, active compounds read low
[40] = locus YKL193C, strain SDS22, active compounds read low
[41] = locus YKL203C, strain TOR2, active compounds read low
[42] = locus YLR113W, strain HOG1, active compounds read low
[43] = locus YLR133W, strain CKI1, active compounds read low
[44] = locus YLR403W, strain SFP1, active compounds read low
[45] = locus YML070W, strain DAK1, active compounds read low
[46] = locus YMR001C, strain CDC5, active compounds read low
[47] = locus YMR205C, strain PFK2 (second series), active compounds read low
[48] = locus YMR277W, strain FCP1, active compounds read low
[49] = locus YNL006W, strain LST8, active compounds read low
[50] = locus YNL020C, strain ARK1, active compounds read low
[51] = locus YNL161W, strain CBK1, active compounds read low
[52] = locus YNL183C, strain NPR1, active compounds read low
[53] = locus YNL207W, strain RIO2, active compounds read low
[54] = locus YNL222W, strain SSU72, active compounds read low
[55] = locus YNL307C, strain MCK1 (second series), active compounds read low
[56] = locus YOL078W, strain AVO1, active compounds read low
[57] = locus YOL136C, strain PFK27, active compounds read low
[58] = locus YOR061W, strain CKA2, active compounds read low
[59] = locus YOR119C, strain RIO1, active compounds read low
[60] = locus YOR231W, strain MKK1, active compounds read low
[61] = locus YOR329C, strain SCD5, active compounds read low
[62] = locus YPL031C, strain PHO85, active compounds read low
[63] = locus YPL153C, strain RAD53, active compounds read low
[64] = locus YPL204W, strain HRR25, active compounds read low
[65] = locus YPL209C, strain IPL1, active compounds read low
[66] = locus YPL256C, strain CLN2, active compounds read low
[67] = locus YPR025C, strain CCL1, active compounds read low
[68] = locus YPR106W, strain ISR1, active compounds read low
[69] = locus YPR111W, strain DBF20, active compounds read low
[70] = strain NNK1, active compounds read low
[71] = strain TSCII, active compounds read low

Measured: normalized growth

Cc1c(Cl)cccc1N=C1SCC(=O)N1Cc1ccco1
inactive: [1] 0.981 | [2] 0.973 | [3] 0.972 | [4] 0.981 | [5] 0.971 | [6] 0.974 | [7] 0.977 | [8] 0.979 | [9] 0.972 | [10] 0.978 | [11] 0.905 | [12] 0.986 | [13] 0.96 | [14] 0.98 | [15] 0.918 | [16] 0.884 | [17] 0.915 | [18] 0.969 | [19] 0.971 | [20] 0.969 | [21] 0.918 | [22] 0.964 | [23] 0.912 | [24] 1 | [25] 0.943 | [27] 0.888 | [28] 0.942 | [29] 0.896 | [30] 0.975 | [31] 0.823 | [32] 0.951 | [33] 0.936 | [34] 0.969 | [35] 0.903 | [36] 0.893 | [37] 0.975 | [38] 0.903 | [39] 0.923 | [40] 0.966 | [41] 0.954 | [43] 0.918 | [44] 0.918 | [45] 0.892 | [46] 0.973 | [47] 0.919 | [48] 0.969 | [49] 0.974 | [50] 0.914 | [51] 0.978 | [52] 0.849 | [53] 0.974 | [54] 0.969 | [55] 0.892 | [56] 0.978 | [57] 0.889 | [58] 0.925 | [59] 0.998 | [60] 0.885 | [61] 0.976 | [62] 0.897 | [63] 0.916 | [64] 0.89 | [65] 0.976 | [67] 0.975 | [68] 0.963 | [69] 0.954 | [70] 0.951 | [71] 0.976
active: [26] 0.758 | [42] 0.809 | [66] 0.791

O=C1CSC(=Nc2cc(Cl)cc(Cl)c2)N1Cc1cccnc1
inactive: [1] 0.997 | [2] 0.989 | [3] 0.995 | [4] 0.986 | [5] 0.992 | [6] 0.991 | [7] 0.994 | [8] 0.988 | [9] 0.97 | [10] 0.997 | [11] 0.924 | [12] 0.995 | [13] 0.983 | [14] 0.996 | [15] 0.947 | [16] 0.887 | [17] 0.927 | [18] 0.986 | [19] 0.994 | [20] 0.991 | [21] 0.944 | [22] 0.994 | [23] 0.937 | [24] 1.03 | [25] 0.947 | [26] 1.14 | [27] 1.05 | [28] 1.01 | [29] 0.958 | [30] 0.986 | [31] 1.03 | [32] 0.974 | [33] 0.931 | [34] 0.996 | [35] 0.912 | [36] 1.02 | [37] 0.974 | [38] 0.948 | [39] 0.958 | [40] 0.999 | [41] 1.02 | [42] 0.968 | [43] 0.955 | [44] 0.957 | [45] 0.918 | [46] 0.996 | [47] 0.938 | [48] 0.996 | [49] 0.994 | [50] 0.945 | [51] 0.996 | [52] 1.03 | [53] 0.993 | [54] 1 | [55] 0.952 | [56] 0.998 | [57] 0.927 | [58] 0.927 | [59] 0.981 | [60] 1.02 | [61] 0.994 | [62] 0.949 | [63] 0.923 | [64] 0.944 | [65] 0.991 | [66] 1.04 | [67] 0.992 | [68] 0.998 | [69] 0.99 | [70] 0.991 | [71] 0.997
